Measurements taken from the supplement of paper PMC7156485.
Values joined by “and” are separate entries in the source; they are usually repeats but may differ in a detail not shown here. Equal values may be shown once. ± gives the standard deviation of the averaged measurements.

Legend:
Details in all cases: concentration: 10 µM; 24 h
HCC1569 [1] = assay: cell number relative to DMSO (% of DMSO); higher = more cells (less growth inhibition / toxicity)
Outline: (§1)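 In 384-well plates holding 800 HCC1569 or TDF cells per well in RPMI with 10% FBS, compounds were tested at 10 µM for 24 h at 37 °C in triplicate. Fixation used 3.7% formaldehyde. Staining used a rabbit anti-H1.0 antibody with an AlexaFluor 647 secondary, plus DAPI. Each value, H1.0 nuclear intensity or cell number, is a median of replicates shown as percent of the plate control, and HCC1569 values were smoothed for positional effects.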

TDF [2] = assay: as above
Outline: as §1

TDF [3] = assay: H1.0 immunofluorescence intensity relative to DMSO (% of DMSO); higher = stronger H1.0 induction, active = 120 or more
Outline: as §1

HCC1569 [4] = assay: H1.0 immunofluorescence intensity relative to DMSO (% of DMSO); higher = stronger H1.0 induction, active = 140 or more
Outline: as §1
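For H1.0 immunofluorescence intensity relative to DMSO in this document: TDF is a line of transformed human dermal fibroblasts of mesenchymal origin.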
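For cell number relative to DMSO in this document: TDF denotes transformed human dermal fibroblasts of mesenchymal origin.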

| SMILES | cell number (HCC1569 [1]) | cell number (TDF [2]) | H1.0 immunofluorescence intensity (TDF [3]) | H1.0 immunofluorescence intensity (HCC1569 [4]) |
| --- | --- | --- | --- | --- |
| Oc1ccccc1O [Pyrocatechol] | 73.6 | 87.2 | 93.7 (inactive) | 117 (inactive) |
| CC(C)CC(NC(=O)C(Cc1c[nH]c2ccccc12)NC(=O)C(Cc1ccc(O)cc1)NC(=O)C(CO)NC(=O)C(Cc1c[nH]c2ccccc12)NC(=O)C(Cc1cnc[nH]1)NC(=O)C1CCC(=O)N1)C(=O)NC(CCCN=C(N)N)C(=O)N1CCCC1C(=O)NCC(N)=O (stereo unspecified) [Triptorelin] | 107 | 89.6 | 97.7 (inactive) | 103 (inactive) |
| CC(C)(C)NC(=O)C1CCC2C3CCC4NC(=O)C=CC4(C)C3CCC12C (stereo unspecified) [Finasteride] | 102 | 97.4 | 95.4 (inactive) | 108 (inactive) |
| Cc1[nH]c2ccccc2c1CCNC(=O)c1cccs1 [N-[2-(2-methyl-1H-indol-3-yl)ethyl]-2-thiophenecarboxamide] | 102 | 95.5 | 97.1 (inactive) | 92.8 (inactive) |
| CN(C)c1ccc(O)c2c1CC1CC3C(N(C)C)C(=O)C(C(N)=O)=C(O)C3(O)C(=O)C1=C2O.Cl (stereo unspecified) | 99.2 | 96.9 | 95.5 (inactive) | 91.5 (inactive) |
| C[N+]1(C)C2CC(OC(=O)C(O)(c3cccs3)c3cccs3)CC1C1OC12.[Br-] (stereo unspecified) [Tiotropium Bromide] | 105 | 97.1 | 95.7 (inactive) | 114 (inactive) |
| CC[N+](C)(C)Cc1ccccc1Br.Cc1ccc(S(=O)(=O)[O-])cc1 [Bretylium tosylate] | 83.4 | 80.2 | 105 (inactive) | 103 (inactive) |
| O=C(O)c1cc(N(Cc2ccccc2O)Cc2ccccc2O)ccc1O [Lavendustin B] | 102 | 95.2 | 94.5 (inactive) | 93.1 (inactive) |
| CC(C)Cc1ccc(CC(=O)O)cc1 [(4-isobutylphenyl)acetic acid] | 101 | 110 | 91.5 (inactive) | 93.1 (inactive) |
| Cc1cc(Cc2cc(C)cc(C(C)(C)C)c2O)c(O)c(C(C)(C)C)c1 | 99.9 and 104 | 90.7 and 98.5 | 96.7 (inactive) and 99.5 (inactive) | 90.7 (inactive) and 88.8 (inactive) |
| COc1cc2ncnc(Nc3cccc(Cl)c3)c2cc1OC | 83.8 | 88 | 99.4 (inactive) | 111 (inactive) |
| CCCCCCCCC=CCCCCCCCC(=O)OCC(CO)OC(C)=O (stereo unspecified) [1-Oleoyl-2-acetyl-glycerol] | 98.9 | 106 | 89.4 (inactive) | 106 (inactive) |
| CC1(C)CCCC(C)(C2CCC3(C)C2C(O)CC2C4(C)CCC(O)C(C)(C)C4C(O)CC23C)O1 (stereo unspecified) [Panaxatriol] | 100 | 93.4 | 94.8 (inactive) | 99.6 (inactive) |
| COc1ccccc1N1CCN(CCN(C(=O)c2ccc(F)cc2)c2ccccn2)CC1.Cl.Cl [p-MPPF dihydrochloride] | 99.7 | 109 | 89.7 (inactive) | 87.2 (inactive) |
| Nc1nc(SCc2ccc([N+](=O)[O-])cc2)c2ncn(C3OC(CO)C(O)C3O)c2n1 (stereo not drawn) [S-(4-Nitrobenzyl)-6-thioguanosine] | 101 | 98.2 | 94.5 (inactive) | 93.2 (inactive) |
| Cn1sc(=O)n(Cc2ccccc2)c1=O [GSK-3b Inhibitor I] | 98.9 | 102 | 98.3 (inactive) | 134 (inactive) |
| Oc1ccc(O)cc1 [Hydroquinone] | 74.9 ± 1.1 | 76.8 ± 3.5 | 97.3 (inactive) | 118 (inactive) |
| COc1cc2ncnc(Nc3ccc(Oc4ccccc4)cc3)c2cc1OC [Src Kinase Inhibitor I] | 88.6 | 94.7 | 106 (inactive) | 147 (active) |
| O=C(O)CP(=O)(O)O [Phosphonoacetic acid] | 101 | 109 | 95.9 (inactive) | 96.9 (inactive) |
| Nc1nc(=O)c2nc(Br)n(C3OC4COP(=O)([O-])OC4C3O)c2[nH]1.[Na+] (stereo unspecified) [8-Bromo-cGMP sodium] | 101 | 100 | 93.4 (inactive) | 92.8 (inactive) |
| Cl.Cl.OCCN1CCN(CCCN2c3ccccc3C=Cc3ccccc32)CC1 | 102 | 98.8 | 99.1 (inactive) | 106 (inactive) |
| COc1cc2ncnc(Nc3ccc(OCc4ccccc4)cc3)c2cc1OC [EGFR/ErbB-2 Inhibitor] | 88.7 | 92.5 | 103 (inactive) | 121 (inactive) |
| CCOC(=O)CCNc1cc(N2CCc3ccccc3CC2)nc(-c2ccccn2)n1 | 78.8 | 20.8 | 171 (active) | 113 (inactive) |
| O=C([O-])CCC(NC(=O)c1ccccc1C(=O)[O-])C(=O)[O-].[Na+].[Na+].[Na+] [Phthalamoyl-L-glutamic acid trisodium] | 61.8 | 103 | 89.2 (inactive) | 170 (active) |
